Drawing on PubChem BioAssay AID1546 (The Scripps Research Institute Molecular Screening Center, 2009), this text covers activation for two molecules.

This is one part of the list. A number with no mark means an inactive call. Cut-off read from the data, not from the text of the source: active = activation above about 45%; inactive = the rest.

The experiment addresses Neuropeptide Y receptor type 1 (Homo sapiens) (UniProt P25929). In words: NPY-Y1 potentiators or agonists, confirmation, cell-based (AID 1546).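 Note: cells challenged with NPY at its EC10 plus isoproterenol stimulus.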 Particulars: cell-based NPY-Y1 potentiator/agonist assay; at 3.6 µM; stronger effect = higher value.

Neuropeptide Y receptor type 1 (Homo sapiens), sequence (P25929 whole entry, looked up): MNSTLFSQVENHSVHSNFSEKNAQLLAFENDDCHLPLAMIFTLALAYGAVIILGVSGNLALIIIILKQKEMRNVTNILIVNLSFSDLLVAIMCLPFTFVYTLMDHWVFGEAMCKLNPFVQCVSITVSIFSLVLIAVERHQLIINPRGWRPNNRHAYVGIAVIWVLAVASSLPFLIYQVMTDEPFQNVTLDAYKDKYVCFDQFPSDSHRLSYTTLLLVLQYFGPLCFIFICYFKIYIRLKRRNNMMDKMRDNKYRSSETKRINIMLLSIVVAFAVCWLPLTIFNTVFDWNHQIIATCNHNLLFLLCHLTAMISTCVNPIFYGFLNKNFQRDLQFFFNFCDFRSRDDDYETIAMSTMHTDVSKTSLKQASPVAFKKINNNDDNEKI

As for `CSC1=NP(=S)(SC)N(C)c2nc3n(c21)CCC3` (configuration not stated), the activation is 13.8%. To `Cc1nn(Cc2ccccc2Cl)c(Cl)c1C(=O)OC(C(=O)NC(N)=O)C(C)C` (configuration not stated) belongs 43.3%.
